Experimental data published in PubChem BioAssay AID1159580 (chemical genetic matrix, 2015).
Out of some 5,500 compounds screened, about 2,000 (36%) were called active. Another 18% or so got no clear call; they are omitted. Cut-off read from the data, not from the text of the source: active = normalized growth mostly below about 0.91 (no sharp cut-off); inconclusive = no clear call, values can overlap the other calls; inactive = mostly above about 0.92. Some of the results follow.

Assay: chemical genetic growth profiling, strain panel (AID 1159580);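 note: tested at 20 µM; growth read once vehicle control cultures reached saturation at 30 °C; 1 = growth at the plate median or of vehicle wells; lower values mean less growth of the strain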
Details: S. cerevisiae deletion strains, growth OD

Measured: normalized growth

COc1cc([C@@H]2c3cc4c(c(O)c3C[C@H]3COC(=O)[C@@H]32)OCO4)cc(OC)c1OC
inactive: locus YAL013W, strain DEP1, hits give low values 0.986 | locus YAL021C, strain ccr4, hits give low values 0.995 | locus YAL026C, strain drs2, hits give low values 0.992 | locus YAL030W, strain snc1, hits give low values 0.986 | locus YBL061C, strain skt5, hits give low values 0.994 | locus YBR009C, strain hhf1, hits give low values 0.993 | locus YBR021W, strain FUR4, hits give low values 1 | locus YBR023C, strain chs3, hits give low values 0.999 | locus YBR171W, strain sec66, hits give low values 0.971 | locus YBR229C, strain ROT2, hits give low values 0.985 | locus YBR231C, strain swc5, hits give low values 0.977 | locus YBR279W, strain paf1, hits give low values 0.994 | locus YCL011C, strain gbp2, hits give low values 0.996 | locus YCL016C, strain dcc1, hits give low values 1 | locus YCL029C, strain bik1, hits give low values 0.978 | locus YCL069W, strain vba3, hits give low values 1 | locus YCR088W, strain abp1, hits give low values 0.984 | locus YDL005C, strain med2, hits give low values 0.979 | locus YDL035C, strain GPR1, hits give low values 0.981 | locus YDL040C, strain nat1, hits give low values 0.994 | locus YDL074C, strain BRE1, hits give low values 1.05 | locus YDL101C, strain DUN1, hits give low values 0.985 | locus YDL134C, strain PPH21, hits give low values 0.997 | locus YDL185W, strain tfp1, hits give low values 0.959 | locus YDL192W, strain arf1, hits give low values 0.972 | locus YDR001C, strain nth1, hits give low values 0.988 | locus YDR069C, strain doa4, hits give low values 0.981 | locus YDR101C, strain arx1, hits give low values 0.995 | locus YDR137W, strain rgp1, hits give low values 0.993 | locus YDR150W, strain NUM1, hits give low values 0.973 | locus YDR159W, strain sac3, hits give low values 0.967 | locus YDR162C, strain NBP2, hits give low values 0.998 | locus YDR195W, strain ref2 0.93 | locus YDR297W, strain sur2, hits give low values 0.976 | locus YDR318W, strain mcm21, hits give low values 0.986 | locus YDR334W, strain swr1, hits give low values 0.987 | locus YDR335W, strain msn5, hits give low values 1 | locus YDR388W, hits give low values 0.991 | locus YDR392W, strain spt3, hits give low values 0.924 | locus YDR502C, strain sam2, hits give low values 0.983 | locus YEL003W, strain gim4, hits give low values 0.983 | locus YEL037C, strain rad23, hits give low values 0.993 | locus YEL061C, strain CIN8 (second series), hits give low values 1 | locus YEL061C, strain CIN8, hits give low values 0.99 | locus YER015W, strain faa2, hits give low values 1 | locus YER016W, strain bim1, hits give low values 0.979 | locus YER110C, hits give low values 0.971 | locus YER111C, strain swi4, hits give low values 0.989 | locus YER155C, strain BEM2 (second series), hits give low values 0.96 | locus YER155C, strain BEM2, hits give low values 0.994 | locus YER167W, strain BCK2, hits give low values 0.976 | locus YFR010W, strain ubp6, hits give low values 0.995 | locus YGL078C, strain dbp3, hits give low values 0.986 | locus YGL086W, strain mad1, hits give low values 0.982 | locus YGL167C, strain pmr1, hits give low values 0.991 | locus YGL173C, strain kem1, hits give low values 0.98 | locus YGL227W, strain vid30, hits give low values 0.983 | locus YGL240W, strain doc1, hits give low values 0.961 | locus YGL248W, strain PDE1, hits give low values 0.988 | locus YGL253W, strain hxk2, hits give low values 0.994 | locus YGR078C, strain PAC10, hits give low values 1.03 | locus YGR135W, strain pre9, hits give low values 1.02 | locus YGR229C, strain SMI1, hits give low values 1.05 | locus YGR252W, strain gcn5, hits give low values 1.04 | locus YHR013C, strain ard1, hits give low values 1 | locus YHR027C, strain rpn1, hits give low values 0.976 | locus YHR030C, strain SLT2, hits give low values 0.979 | locus YHR079C, strain IRE1 (second series), hits give low values 0.983 | locus YHR094C, strain hxt1, hits give low values 0.974 | locus YHR129C, strain ARP1, hits give low values 0.993 | locus YHR142W, strain chs7, hits give low values 1.02 | locus YHR200W, strain rpn10, hits give low values 0.975 | locus YIL066C, strain RNR3, hits give low values 0.983 | locus YIL073C, strain SPO22, hits give low values 0.923 | locus YIL125W, strain kgd1, hits give low values 0.986 | locus YIR030C, strain dcg1, hits give low values 0.982 | locus YJL092W, strain hpr5, hits give low values 0.999 | locus YJL095W, strain BCK1 (second series), hits give low values 0.987 | locus YJL095W, strain BCK1, hits give low values 1.05 | locus YJL115W, strain asf1, hits give low values 0.987 | locus YJL129C, strain trk1, hits give low values 0.962 | locus YJL134W, strain LCB3, hits give low values 0.982 | locus YJL154C, strain vps35, hits give low values 0.987 | locus YJL164C, strain tpk1, hits give low values 1 | locus YJL166W, strain qcr8, hits give low values 0.995 | locus YJL168C, strain set2, hits give low values 0.985 | locus YJL187C, strain SWE1 (second series), hits give low values 1.01 | locus YJL187C, strain SWE1, hits give low values 0.983
